Exocytosis inh – blocks lytic granule exocytosis; TALL-104 LAMP-1 surface exposure, flow cytometry; cells stimulated with thapsigargin and PMA; 360,000 tested, 0.66% active; inhibition, % at 10 µM; AID 651702;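 active means inhibition above about 55%, limit read from the data; inconclusive means no clear call, values can overlap the other calls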
MEX-5 binding – C. elegans MEX-5 TCR-2 RNA binding activity; Q9XUB2; 300,000 tested, 0.38% active; activity score (negative = inhibition of binding), % at 10 µM; MEX-5/FITC-TCR2 RNA binding, fluorescence polarization; stronger effect = lower value;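 active means inhibition past about -25% in most replicates, and total fluorescence under double the plate's negative control median, limit read from the data; inconclusive means replicates evenly split on the limit, or fluorescence at least double controls; inactive means too little inhibition in most replicates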;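 further: 0% = DMSO and -100% = 5 µM competing unlabeled TCR2 RNA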
Target sequence (Q9XUB2 whole entry, looked up): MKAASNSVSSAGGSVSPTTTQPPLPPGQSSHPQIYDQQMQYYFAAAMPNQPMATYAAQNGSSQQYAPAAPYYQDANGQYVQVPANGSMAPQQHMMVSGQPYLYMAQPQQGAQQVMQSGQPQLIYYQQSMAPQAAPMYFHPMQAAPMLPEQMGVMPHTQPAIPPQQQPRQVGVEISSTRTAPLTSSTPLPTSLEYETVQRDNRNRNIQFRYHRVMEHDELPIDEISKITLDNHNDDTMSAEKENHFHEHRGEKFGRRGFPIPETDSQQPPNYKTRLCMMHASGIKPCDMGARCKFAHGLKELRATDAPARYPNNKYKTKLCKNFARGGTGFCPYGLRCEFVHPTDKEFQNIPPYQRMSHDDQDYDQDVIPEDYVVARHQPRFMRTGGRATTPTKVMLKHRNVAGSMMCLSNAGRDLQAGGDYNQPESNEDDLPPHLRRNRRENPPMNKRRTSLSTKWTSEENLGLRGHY
V-ATPase pHluor – alters yeast V-ATPase proton transport. S. cerevisiae, pHLuorin cytosolic pH fluorescence. response, % at 10 µM. 350,000 tested, 0.37% active; in the data active means response mostly above about 7.3%, no sharp cut-off; inactive means mostly below about 5.4%; further: actives read high
m5-HT2A agonist – agonists of mouse serotonin 5-HT2A receptor (HTR2A) | P35363 | AID 624169 | CHO-K1 mHTR2A beta-arrestin complementation, luminescence; percent of 30 µM serotonin response | activation, % at 7.6 µM | 360,000 tested, 0.66% active;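 active means activation above a run cutoff, the mean activation of all tested compounds plus 3 SD, cut at about 14% in these data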;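 further: 0% = plate median of compound wells and 100% = 30 µM serotonin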
GASC-1 inh – blocks human GASC-1 demethylase activity | 330,000 tested, 0.069% active | inhibition, % at 2.35 µM | GST-JMJD2C(1-420) H3K9me3 demethylation, DELFIA europium | Q9H3R0 | AID 2099;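 active means more than half of a compound's replicate wells show inhibition beyond 50%, single wells judged on their own value; inconclusive means some, but no more than half, of replicates pass 50% inhibition; inactive means no replicate passes 50% inhibition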;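 further: signal counts dimethyl H3K9 product captured on neutravidin plate; 0% = median of DMSO wells and 100% = 0.3 times that DMSO median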
VLA-4 inh – inhibition in a human VLA-4 binding assay; P13612; VLA-4 expressing cells, ligand binding flow cytometry; inhibition, % (about 7 µM as worked out from the volumes in the protocol); 330,000 tested, 0.2% active; AID 2557; in the data active means inhibition above about 50%
Active calls of the source: *; i = inactive; ? = inconclusive; / = not tested or not shown. Sampled rows, rich in hits. Any-hit rate of the full collection: about 2.2%.

SMILES | Exocytosis inh | MEX-5 binding | V-ATPase pHluor | m5-HT2A agonist | GASC-1 inh | VLA-4 inh
CCCCC[C@@H]1C=C(C(=O)O)[C@H](c2ccc(C)cc2)N1S(=O)(=O)c1ccc(C)cc1 | -10.6 | / | 3.5 | 10.4 | / | -8.9
O=C(CCSCc1cccc(Cl)c1)NCCc1ccc(Cl)cc1 | -6.1 | 1.0 | 57.5* | -4.9 | 11.3 | 10.3
O=C(CN1C(=O)/C(=C/c2ccco2)SC1=S)Nc1ccc(C(=O)O)c(O)c1 | 1.0 | -27.6* | 2.2 | 7.3 | 4.7 | 24.0
CC(C)(C)C(=O)NC1(C(F)(F)F)NC(=O)N(c2ccccc2F)C1=O (centres undefined) | 4.0 | 3.1 | -5.5 | -0.9 | 19.1 | 42.2
COc1ccc(OCc2nc(-c3ccc(F)c(F)c3)cs2)cc1 | -0.4 | 5.0 | 5.3 | -1.9 | 2.7 | 3.8
O=C(CSc1nnc(CNC(=O)c2ccccc2F)o1)NCCc1ccccc1 | 2.6 | 0.9 | 0.6 | 1.4 | 107.7* | 13.8
NNC(=O)c1ccccc1OCCOc1ccccc1 | 59.4* | 0.7 | -0.4 | -4.8 | 8.5 | -11.5
O=S(=O)(Nc1ccc(O)c2ccccc12)c1ccc(Br)cc1 | / | -26.5* | / | / | 8.7 | -5.5
Nc1nc(N)nc(-c2ccccn2)n1 | -2.3 | -0.1 | -2.9 | -3.4 | -21.1 | -5.6
COc1ccccc1-n1c([S-])c(C(=O)Nc2ccccc2C(F)(F)F)[n+]2ccc(C(=O)NCCO)cc12 | 63.3* | -2.2 | 12.8 | -1.1 | -4.0 | 21.1
CCCCN(C)C1=CC2=CC(=C(C#N)C#N)CCC2CC1 (centres undefined) | 38.2 | ? | 291.4* | 5.0 | 10.9 | i
COc1cc2nc(SCc3ccc(F)cc3)n(Cc3cccs3)c(=N)c2cc1OC | -1.2 | 1.5 | -1.1 | -7.5 | 4.4 | -6.0
COc1cc(CNc2ncnc3c2[nH]c2ccc(C)cc23)cc(OC)c1 | 56.2* | -4.2 | 3.2 | -6.0 | 29.2 | -2.0
CCOC(=O)CCSc1nc2c(c(C(F)(F)F)c1C#N)CCC2 | -5.5 | -0.2 | -1.6 | -0.5 | 2.6 | 9.7
CCOC(=O)c1c(-c2ccc(C)o2)csc1NC(=O)CSc1nncs1 | 89.6* | 0.1 | 0.9 | -1.0 | 0.6 | -4.0
Cc1ccc(C(=O)CCC(=O)Nc2ccc(C)cn2)cc1 | -0.3 | / | 0.5 | -15.2 | -9.6 | 25.1
COc1ccc(N=Nc2nc3ccc(Br)cc3n2C)cc1 | -2.1 | -50.4* | -1.8 | -0.5 | -21.1 | 18.1
Fc1ccccc1N1CCN(CCCNc2ccc3nncn3n2)CC1 | -1.6 | -1.6 | 2.2 | 25.8* | -1.5 | -2.9
COc1cc(OC)cc(C(=O)OCC(=O)Nc2nnc(-c3ccccc3)o2)c1 | 3.6 | / | -3.3 | -6.9 | / | /
N#C/C(=C/c1ccc(N2CCOCC2)o1)c1ccc(Br)cc1 | 67.4* | 1.1 | 0.6 | 6.1 | -19.8 | -288.9
O=C(CN1C(=O)/C(=C/c2ccco2)SC1=S)Nc1ccc(O)c(C(=O)O)c1 | -1.8 | -8.2 | -0.2 | -1.7 | -1.2 | 30.5
CC(=O)Nc1ccc(S(=O)(=O)NN=CCCc2ccccc2)cc1 | -3.0 | / | -0.1 | 0.1 | / | /
COc1cccc(CN(C(=O)c2ccccc2)C2CCS(=O)(=O)C2)c1 (centres undefined) | -0.1 | -0.3 | 28.7* | -8.3 | -3.7 | 31.4
Oc1cccc(Nc2ccccc2)c1 | -0.4 | / | 0.6 | 0.9 | 11.1 | 12.7
CC1=C(C#N)c2nc(N)c(C#N)c(C)c2/C1=C\c1ccc(-c2ccccc2C(=O)O)o1 | 0.1 | -52.3* | -3.4 | 0.9 | 3.4 | /
SMILES | Exocytosis inh | MEX-5 binding | V-ATPase pHluor | m5-HT2A agonist | GASC-1 inh | VLA-4 inh
N#CC1=C(N)Oc2cc(O)c(Cl)cc2C1c1ccccc1F (centres undefined) | -9.9 | -46.2* | -6.0 | -3.4 | 5.4 | 16.5
CC(=O)Nc1ccc(S(=O)(=O)NCCN2CCNC2=O)cc1Cl | -1.8 | -3.6 | 1.6 | 0.2 | -26.9 | 31.1
N#C/C(=C/c1ccc(N2CCCCC2)o1)C(=O)Nc1ccc2ccccc2c1 | 62.7* | 4.1 | 41.1* | -5.5 | -5.9 | /
COCCNC(=O)C1CCCN(C(=O)c2ccnc(Cl)c2)CC1 (centres undefined) | -5.7 | / | / | 1.9 | / | /
N#Cc1ccccc1OCC(=O)NCc1ccccc1CN1CCCC1 | -1.2 | / | 7.0 | -3.5 | -1.1 | 13.6
COc1ccc(-c2nc(CS(=O)CC(=O)NCCC3=CCCCC3)c(C)o2)cc1 (centres undefined) | 18.8 | -0.9 | 6.5 | 39.6* | 1.7 | i
Cc1ccc2oc(=O)c(/C=C(\O)c3cccs3)nc2c1 | -5.6 | -44.8* | 2.0 | -2.6 | 14.0 | -8.7
Cc1ccc(-c2c(C#N)c(N)n3c(nc4ccccc43)c2C#N)cc1 | 6.8 | / | 1.8 | 4.5 | ? | -8.8
CCn1nc(C)c(Br)c1C(=O)Sc1ccccc1Cl | 69.3* | 0.7 | -0.6 | -1.0 | -3.0 | -3.1
O=C1CCC(c2ccccc2)c2ccccc21 (centres undefined) | -9.3 | -0.9 | 0.7 | 5.9 | 8.2 | -1.9
O=c1c2c3nc4ccccc4nc3n(Cc3ccccc3)c2ncn1Cc1ccco1 | 93.3* | / | 8.5 | -2.6 | / | /
O=c1[nH][nH]c2cc([N+](=O)[O-])ccc12 | -11.0 | / | -0.4 | -0.4 | / | /
O=C(CCSCc1ccc(Cl)cc1)NCCc1ccccc1 | -4.1 | 2.8 | -3.2 | -1.6 | 6.5 | 2.1
Cc1ccc(CNC(=O)C2CCC(=O)N(CCc3cccc(F)c3)C2)cc1 (centres undefined) | -1.1 | -1.0 | -1.8 | 6.4 | 8.8 | 1.9
Cc1cccc(NC(=O)C2CCN(S(=O)(=O)c3cccc4nsnc34)CC2)n1 | 0.2 | 0.8 | 0.2 | -2.0 | 51.7* | 2.2
CC1=C(c2ccccc2)CCC1=O | 80.5* | -3.8 | -2.1 | 5.8 | 0.2 | 20.4
CC(C)CN(C(=O)CCNC(=O)c1ccccc1Cl)C1CCS(=O)(=O)C1 (centres undefined) | 2.0 | / | -1.4 | 7.1 | 4.2 | -1.9
CC(C)(C)N(Cc1ccccc1)C(=O)COC(=O)c1ccc(S(=O)(=O)N2CCOCC2)cc1 | 63.0* | / | 1.3 | -0.4 | 10.9 | -1.8
CCNC(=O)c1c(NC(=O)c2cc(-c3cc(C)cc(C)c3O)n[nH]2)sc2c1CCCC2 | -2.3 | / | -26.7 | -1.1 | / | /
O=C(COC(=O)c1cccnc1Cl)NCc1cccs1 | -0.9 | 1.5 | 0.9 | 3.7 | 3.0 | 9.2
COc1ccc(C(=O)NC2=Nc3ccccc3N=C(C)C2c2ccccc2)cc1 (centres undefined) | 46.8 | 0.6 | 2.5 | -2.2 | 6.1 | 8.7
C(=N\Nc1nc2ccccc2[nH]1)/c1ccccn1 | -0.7 | -42.0* | 3.1 | 3.6 | -24.7 | /

Screening results (PubChem)
